Holding throughout (conditions): mRNA level, 48 h; actives raise or lower the signal
Read-out in assay [1]: Cytochrome P450 4A22 (Homo sapiens) (UniProt Q5TCH4)
Briefly: LTEA_HepaRG_CYP4A22: Life Technologies and Expression Analysis (LTEA) Assay for Cytochrome P450 4A22 (CYP4A22) using HepaRG (AID 2283495). In a few lines: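 HepaRG, 48 h post-plating -> serum-free induction medium; dosed 48 h, duplicate, 8 conc. (100 uM top, half-log), 0.5% DMSO. Readout: CYP4A22 mRNA by qRT-PCR, ACTB/GAPDH/POLR2A normalization; gain/loss fit relative to DMSO.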

Read-out in assay [2]: Cytochrome P450 7A1 (Homo sapiens) (UniProt P22680)
Briefly: LTEA_HepaRG_CYP7A1: Life Technologies and Expression Analysis (LTEA) Assay for Cytochrome P450 7A1 (CYP7A1) using HepaRG (AID 2283496). In a few lines: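 Using 0.5% DMSO as vehicle and baseline, chemicals were tested in duplicate over an 8-point range from 100 uM on HepaRG cells for 48 h; qRT-PCR signals were normalised to ACTB, GAPDH and POLR2A.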

Read-out in assay [3]: Glutathione S-Transferase (GSTA2), GSTA2 (gene 2939)
Briefly: LTEA_HepaRG_GSTA2: Life Technologies and Expression Analysis (LTEA) Assay for Glutathione S-Transferase (GSTA2) using HepaRG (AID 2283497). Summed up:
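qRT-PCR readout of GSTA2 transcript, normalized to three housekeeping genes, fitted bidirectionally against 0.5% DMSO baseline. Differentiated HepaRG cells received compound for 48 h at 8 concentrations (top 100 uM, half-log steps).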

Read-out in assay [4]: growth arrest and DNA damage 45 (GADD45G), GADD45G (gene 10912)
The experiment in a line: LTEA_HepaRG_GADD45G: Life Technologies and Expression Analysis (LTEA) Assay for growth arrest and DNA damage 45 (GADD45G) using HepaRG (AID 2283499). Summed up:
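HepaRG, 48 h exposure, top 100 uM, half-log 8-point series, 0.5% DMSO vehicle, duplicates. Readout: GADD45G transcript by qRT-PCR (Fluidigm array), housekeeping-normalised (ACTB/GAPDH/POLR2A). Bidirectional curve fit vs DMSO baseline.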

Read-out in assay [5]: Glutamate-cysteine ligase regulatory (GCLM), GCLM (gene 2730)
Briefly: LTEA_HepaRG_GCLM: Life Technologies and Expression Analysis (LTEA) Assay for Glutamate-cysteine ligase regulatory (GCLM) using HepaRG (AID 2283500). Summed up:
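HepaRG, 48 h dosing, 100 uM top, half-log x8, 0.5% DMSO vehicle. Readout: GCLM mRNA by TaqMan qRT-PCR, housekeeping-normalized (ACTB/GAPDH/POLR2A). Curves fit bidirectionally vs DMSO baseline.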

Read-out in assay [6]: Heat shock 70 kDa protein 1 (HSPA1A), gene 3303
The experiment in a line: LTEA_HepaRG_HSPA1A: Life Technologies and Expression Analysis (LTEA) Assay for Heat shock 70 kDa protein 1 (HSPA1A) using HepaRG (AID 2283502). Summed up: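 HepaRG, 48 h exposure, 8-pt half-log CRC from 100 uM in 0.5% DMSO, duplicates. Readout: TaqMan qRT-PCR of HSPA1A mRNA, housekeeping-normalized (ACTB/GAPDH/POLR2A). Bidirectional fit vs 0.5% DMSO baseline.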

Read-out in assay [7]: Hypoxia-inducible factor 1-alpha (Homo sapiens) (UniProt Q16665)
Briefly: LTEA_HepaRG_HIF1A: Life Technologies and Expression Analysis (LTEA) Assay for Hypoxia-inducible factor 1 (HIF1A) Trancription factor using HepaRG (AID 2283503). In a few lines: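 Gain- or loss-of-signal HIF1A mRNA changes are fitted against a DMSO baseline. HepaRG cultures receive eight concentrations, highest 100 uM, for 48 h in serum-free induction medium with 0.5% DMSO.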

Read-out in assay [8]: 3-Hydroxy-3-Methylglutaryl-CoA Synthase 2 (HMGCS2), HMGCS2 (gene 3158)
Briefly: LTEA_HepaRG_HMGCS2: Life Technologies and Expression Analysis (LTEA) Assay for 3-Hydroxy-3-Methylglutaryl-CoA Synthase 2 (HMGCS2) using HepaRG (AID 2283504). In a few lines:
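qRT-PCR read-out of HMGCS2 transcript, normalised to three housekeeping genes, in HepaRG cells after 48 h chemical exposure. Eight-point curves from 100 uM, half-log dilutions, 0.5% DMSO vehicle; gain or loss fitted relative to DMSO baseline.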

Read-out in assay [9]: HGF (gene 3082)
The experiment in a line: LTEA_HepaRG_HGF: Life Technologies and Expression Analysis (LTEA) Assay for Hepatocyte Growth Facto (HGF) using HepaRG (AID 2283505). In a few lines:
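HepaRG, 48 h dosing, 8-pt half-log series from 100 uM in 0.5% DMSO, duplicates. Readout: TaqMan qRT-PCR of HGF mRNA, housekeeping-normalized; bidirectional curve fit vs DMSO baseline.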

Read-out in assay [10]: Insulin Like Growth Factor 1 (IGF1), IGF1 (gene 3479)
The experiment in a line: LTEA_HepaRG_IGF1: Life Technologies and Expression Analysis (LTEA) Assay for Insulin Like Growth Factor 1 (IGF1) using HepaRG (AID 2283506). In a few lines:
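qRT-PCR readout of IGF1 mRNA, normalized to three housekeeping genes, after 48 h chemical exposure of HepaRG cells. Concentrations: 8-point half-log series, top 100 uM, 0.5% DMSO vehicle. Gain or loss fitted against DMSO baseline.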

Read-out in assay [11]: Intercellular Adhesion Molecule 1 (ICAM1), ICAM1 (gene 3383)
The experiment in a line: LTEA_HepaRG_ICAM1: Life Technologies and Expression Analysis (LTEA) Assay for Intercellular Adhesion Molecule 1 (ICAM1) using HepaRG (AID 2283507). In a few lines: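 HepaRG, 48 h exposure, 8-pt half-log series from 100 uM, 0.5% DMSO vehicle, duplicates. Readout: TaqMan qRT-PCR mRNA, housekeeping-normalized (ACTB/GAPDH/POLR2A). Bidirectional curve fit vs DMSO baseline.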

Read-out in assay [12]: Insulin-like growth factor-binding protein 1 (IGFBP1), IGFBP1 (gene 3484)
The experiment in a line: LTEA_HepaRG_IGFBP1: Life Technologies and Expression Analysis (LTEA) Assay for Insulin-like growth factor-binding protein 1 (IGFBP1) using HepaRG (AID 2283508). In a few lines:
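qRT-PCR mRNA read-out (TaqMan, Fluidigm array), normalised to three housekeeping genes; HepaRG cells, 48 h exposure, 8-pt half-log series from 100 uM, 0.5% DMSO vehicle; bidirectional curve fit vs DMSO baseline.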

Read-out in assay [13]: Interleukin 6 Receptor (IL6R), IL6R (gene 3570)
Briefly: LTEA_HepaRG_IL6R: Life Technologies and Expression Analysis (LTEA) Assay for Interleukin 6 Receptor (IL6R) using HepaRG (AID 2283510).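 For AC50: differentiated human HepaRG liver cells in serum-free induction medium.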 In a few lines:
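HepaRG, 48 h exposure, 8-pt half-log series, top 100 uM, 0.5% DMSO vehicle, duplicates. Read-out: TaqMan qRT-PCR of IL6R transcript, housekeeping-gene normalized. Gain or loss fitted relative to DMSO baseline.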

Read-out in assay [14]: Potassium channel subfamily K member 1 (KCNK1), KCNK1 (gene 3775)
Briefly: LTEA_HepaRG_KCNK1: Life Technologies and Expression Analysis (LTEA) Assay for Potassium channel subfamily K member 1 (KCNK1) using HepaRG (AID 2283511). In a few lines: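 HepaRG, 48 h exposure, 8-pt half-log series top 100 uM, 0.5% DMSO vehicle, duplicates. Readout: KCNK1 transcript by qRT-PCR (Fluidigm array), housekeeping-normalized; bidirectional curve fit relative to DMSO baseline.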

Read-out in assay [15]: Keratin 19 (KRT19), KRT19 (gene 3880)
The experiment in a line: LTEA_HepaRG_KRT19: Life Technologies and Expression Analysis (LTEA) Assay for Keratin 19 (KRT19) using HepaRG (AID 2283512). In a few lines: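 HepaRG, 48 h chemical exposure, 8-pt half-log CRC from 100 uM, 0.5% DMSO vehicle, duplicates. Readout: TaqMan qRT-PCR of KRT19 mRNA, housekeeping-normalized (ACTB/GAPDH/POLR2A). Bidirectional fit vs DMSO baseline.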

Read-out in assay [16]: Lipase C (LIPC), LIPC (gene 3990)
The experiment in a line: LTEA_HepaRG_LIPC: Life Technologies and Expression Analysis (LTEA) Assay for Lipase C (LIPC) using HepaRG (AID 2283514). In a few lines: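 HepaRG, 48 h exposure, 8-pt half-log series from 100 uM in 0.5% DMSO, duplicates. Readout: LIPC mRNA by Fluidigm qRT-PCR, housekeeping-normalized (ACTB/GAPDH/POLR2A). Gain or loss fitted bidirectionally against DMSO baseline.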

Read-out in assay [17]: Lipoprotein lipase (LPL), LPL (gene 4023)
Briefly: LTEA_HepaRG_LPL: Life Technologies and Expression Analysis (LTEA) Assay for Lipoprotein lipase (LPL) using HepaRG (AID 2283515). In a few lines:
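HepaRG, 48 h exposure, 8-pt half-log dilutions from 100 uM, 0.5% DMSO vehicle, duplicates; qRT-PCR (Fluidigm array) of LPL mRNA vs housekeeping genes; bidirectional curve fit relative to DMSO baseline.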

Read-out in assay [18]: MicroRNA 122 (MIR122), gene 406906
Briefly: LTEA_HepaRG_MIR122: Life Technologies and Expression Analysis (LTEA) Assay for MicroRNA 122 (MIR122) using HepaRG (AID 2283516). Note: the transcript read is the microRNA miR-122. In a few lines:
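qRT-PCR read-out (TaqMan, Fluidigm array), normalized to three housekeeping genes; HepaRG cells dosed 48 h at 8 concentrations up to 100 uM in 0.5% DMSO, duplicate; gain or loss fitted against DMSO baseline.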

Read-out in assay [19]: matrix metalloproteinase-10 (MMP10), MMP10 (gene 4319)
Briefly: LTEA_HepaRG_MMP10: Life Technologies and Expression Analysis (LTEA) Assay for matrix metalloproteinase-10 (MMP10) using HepaRG (AID 2283517). In a few lines: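 Transcript levels come from Fluidigm qRT-PCR normalized to three housekeeping genes, with curves fitted bidirectionally against 0.5% DMSO. Human HepaRG cells were dosed for 48 hours at concentrations up to 100 uM.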

Read-out in assay [20]: MYC, MYC (gene 4609)
The experiment in a line: LTEA_HepaRG_MYC: Life Technologies and Expression Analysis (LTEA) Assay for MYC using HepaRG (AID 2283518). In a few lines:
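qRT-PCR read-out of MYC transcript (Fluidigm TaqMan, housekeeping-normalized) after 48 h chemical exposure of HepaRG cells; eight concentrations, top 100 uM, half-log steps. Bidirectional curve fitting against 0.5% DMSO vehicle baseline.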

The source made the active and inactive calls. Rule for the calls: active = hit-call score of the fitted dose curve at least 0.9, where 1 is the maximum; inactive = score below 0.9.

For orientation: AC50 means the midpoint of the concentration-response curve, whichever way the signal moves.

Chain of Hypoxia-inducible factor 1-alpha (Homo sapiens) (Q16665 whole entry, looked up): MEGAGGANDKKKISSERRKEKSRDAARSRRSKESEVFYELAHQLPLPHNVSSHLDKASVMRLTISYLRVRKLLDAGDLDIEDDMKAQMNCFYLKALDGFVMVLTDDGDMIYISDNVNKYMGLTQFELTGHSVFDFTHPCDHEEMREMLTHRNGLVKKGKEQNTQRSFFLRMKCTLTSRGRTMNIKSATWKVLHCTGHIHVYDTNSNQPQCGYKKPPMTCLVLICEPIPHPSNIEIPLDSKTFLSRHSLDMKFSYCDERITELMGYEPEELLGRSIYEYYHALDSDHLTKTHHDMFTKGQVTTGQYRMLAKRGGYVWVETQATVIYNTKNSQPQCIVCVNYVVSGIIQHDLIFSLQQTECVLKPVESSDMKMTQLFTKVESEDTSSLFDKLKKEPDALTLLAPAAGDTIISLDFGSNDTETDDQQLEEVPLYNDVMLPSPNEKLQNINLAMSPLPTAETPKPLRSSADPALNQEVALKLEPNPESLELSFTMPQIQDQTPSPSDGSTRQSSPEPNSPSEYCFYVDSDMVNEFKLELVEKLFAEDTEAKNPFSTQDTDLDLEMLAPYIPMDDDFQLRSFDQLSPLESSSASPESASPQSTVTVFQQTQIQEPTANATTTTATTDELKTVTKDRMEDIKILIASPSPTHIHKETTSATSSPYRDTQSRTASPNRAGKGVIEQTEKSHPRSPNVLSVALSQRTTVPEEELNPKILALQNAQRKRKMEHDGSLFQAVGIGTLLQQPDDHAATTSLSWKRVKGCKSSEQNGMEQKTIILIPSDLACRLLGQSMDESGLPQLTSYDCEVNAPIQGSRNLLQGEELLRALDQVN

As for `O=C1C2(Cl)C3(Cl)C4(Cl)C(Cl)(Cl)C5(Cl)C3(Cl)C1(Cl)C5(Cl)C24Cl` (stereo not given), the AC50 is 24.1 µM (active) in [1]; 20.6 µM (active) in assay [2]; 22.9 µM (active) in [3]; 59 µM (active) in assay [4]; 88.5 µM (active) in [5]; 91.9 µM (active) in assay [6]. In addition, the AC50 in assay [7] is 92.5 µM (active); in assay [8], 24.2 µM (active); in [10] it was 23.8 µM (active); in assay [11], 91.4 µM (active); in assay [12], 84 µM (active); in assay [13] it was 90.8 µM (active). Also, the AC50 in [15] was 93.5 µM (active); in [17] it was 91.9 µM (active); in [18], 93.8 µM (active); in [19] it was 88.8 µM (active); in assay [20], 24.9 µM (active). For the same compound, the compound was called inactive in [9], in [14] and in assay [16].

As to `CC(C)(OO)c1ccccc1`, the outcome in [1], in [2], in assay [3], in assay [4], in assay [5] and in assay [6] was inactive. Moreover, the compound was classed as inactive in assay [7], in assay [8], in [9], in assay [10], in assay [11] and in assay [12]. Besides, the compound was classed as inactive in assay [13], in assay [14], in assay [15], in [16], in assay [17] and in assay [18]. Besides, the result in assay [19] and in assay [20] was inactive.

With `O=c1[nH]c(=O)[nH]c(=O)[nH]1`, the compound was classed as inactive in [1], in assay [2], in [3], in assay [4], in assay [5] and in [6]. In addition, the compound was classed as inactive in assay [7], in assay [8], in assay [9], in [10], in assay [11] and in assay [12]. The call in [13], in assay [14], in assay [15], in assay [16], in assay [17] and in [18] was inactive. Also, the call in assay [19] and in assay [20] was inactive.

On to `CCOP(=S)(OCC)Oc1nc(Cl)c(Cl)cc1Cl`, for which the compound was called inactive in [1], in assay [3], in [4], in [5], in assay [6] and in assay [7]. The compound was classed as inactive in assay [8], in assay [9], in assay [10], in assay [11], in assay [12] and in assay [13]. In addition, the outcome in [14], in [15], in assay [16], in assay [17], in [18] and in [19] was inactive. Besides, in assay [20], the compound was classed as inactive. Also, the AC50 in assay [2] is 50 µM (active).

(Values after PubChem BioAssay (EPA / NIEHS).)
